Experimental data reported in PubChem BioAssay AID1159580 (chemical genetic matrix, 2015).
Out of some 5,500 compounds screened, about 2,000 (36%) were called active. Not shown: some 18% with an inconclusive outcome. No stated cut-off is given here; in the data, active means normalized growth mostly below about 0.91 (no sharp cut-off); inconclusive means no clear call, values can overlap the other calls; inactive means mostly above about 0.92. Some of the results follow.

Assay: chemical genetic growth profiling, strain panel (AID 1159580);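 further: tested at 20 µM; growth read once vehicle control cultures reached saturation at 30 °C; 1 = growth at the plate median or of vehicle wells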
Details: growth OD
[1] = S. cerevisiae deletion strains, locus YDL101C, strain DUN1, stronger effect = lower value
[2] = S. cerevisiae deletion strains, locus YHR030C, strain SLT2, stronger effect = lower value
[3] = S. cerevisiae deletion strains, locus YAL013W, strain DEP1, stronger effect = lower value
[4] = S. cerevisiae deletion strains, locus YBR229C, strain ROT2, stronger effect = lower value
[5] = S. cerevisiae deletion strains, locus YCL061C, strain MRC1, stronger effect = lower value
[6] = S. cerevisiae deletion strains, locus YDR150W, strain NUM1, stronger effect = lower value
[7] = S. cerevisiae deletion strains, locus YEL061C, strain CIN8, stronger effect = lower value
[8] = S. cerevisiae deletion strains, locus YGR078C, strain PAC10, stronger effect = lower value
[9] = S. cerevisiae deletion strains, locus YHR087W, strain rtc3, stronger effect = lower value
[10] = S. cerevisiae deletion strains, locus YJR043C, strain POL32, stronger effect = lower value
[11] = S. cerevisiae deletion strains, locus YJR075W, strain HOC1, stronger effect = lower value
[12] = S. cerevisiae deletion strains, locus YKL190W, strain CNB1, stronger effect = lower value
[13] = S. cerevisiae deletion strains, locus YLR039C, strain RIC1, stronger effect = lower value
[14] = S. cerevisiae deletion strains, locus YLR058C, strain SHM2 (second series), stronger effect = lower value
[15] = S. cerevisiae deletion strains, locus YLR085C, strain ARP6, stronger effect = lower value
[16] = S. cerevisiae deletion strains, locus YLR262C, strain YPT6, stronger effect = lower value
[17] = S. cerevisiae deletion strains, locus YML094W, strain GIM5, stronger effect = lower value
[18] = S. cerevisiae deletion strains, locus YMR219W, strain ESC1, stronger effect = lower value
[19] = S. cerevisiae deletion strains, locus YMR263W, strain SAP30, stronger effect = lower value
[20] = S. cerevisiae deletion strains, locus YNL153C, strain GIM3, stronger effect = lower value
[21] = S. cerevisiae deletion strains, locus YNL298W, strain CLA4 (second series), stronger effect = lower value
[22] = S. cerevisiae deletion strains, locus YNL322C, strain KRE1, stronger effect = lower value
[23] = S. cerevisiae deletion strains, locus YNR030W, strain Alg12, stronger effect = lower value
[24] = S. cerevisiae deletion strains, locus YPL055C, strain LGE1, stronger effect = lower value
[25] = S. cerevisiae deletion strains, locus YPL241C, strain CIN2, stronger effect = lower value
[26] = S. cerevisiae deletion strains, locus YPR135W, strain CTF4, stronger effect = lower value

Measured: normalized growth

Cc1cccc(NC(=S)NNC(=O)CSCc2cccc3ccccc23)c1
inactive: S. cerevisiae deletion strains, locus YAR019C, strain CDC15, stronger effect = lower value 0.986 | S. cerevisiae deletion strains, locus YBL105C, strain PKC1, stronger effect = lower value 0.988 | S. cerevisiae deletion strains, locus YBR135W, strain CKS1, stronger effect = lower value 0.999 | S. cerevisiae deletion strains, locus YBR136W, strain MEC1, stronger effect = lower value 0.974 | S. cerevisiae deletion strains, locus YBR160W, strain CDC28, stronger effect = lower value 1 | S. cerevisiae deletion strains, locus YDL017W, strain CDC7, stronger effect = lower value 0.987 | S. cerevisiae deletion strains, locus YDL028C, strain MPS1, stronger effect = lower value 0.984 | [1] 0.975 | S. cerevisiae deletion strains, locus YDL108W, strain KIN28, stronger effect = lower value 0.982 | S. cerevisiae deletion strains, locus YDL132W, strain cdc53, stronger effect = lower value 0.989 | S. cerevisiae deletion strains, locus YDL214C, strain PRR2, stronger effect = lower value 0.904 | S. cerevisiae deletion strains, locus YDR052C, strain DBF4, stronger effect = lower value 1 | S. cerevisiae deletion strains, locus YDR054C, strain cdc34, stronger effect = lower value 0.983 | S. cerevisiae deletion strains, locus YDR226W, strain ADK1, stronger effect = lower value 0.988 | S. cerevisiae deletion strains, locus YDR477W, strain SNF1, stronger effect = lower value 0.924 | S. cerevisiae deletion strains, locus YER123W, strain YCK3, stronger effect = lower value 0.851 | S. cerevisiae deletion strains, locus YER133W, strain GLC7, stronger effect = lower value 0.906 | S. cerevisiae deletion strains, locus YFL009W, strain cdc4, stronger effect = lower value 0.99 | S. cerevisiae deletion strains, locus YFL029C, strain CAK1, stronger effect = lower value 0.983 | S. cerevisiae deletion strains, locus YFR003C, strain YPI1, stronger effect = lower value 0.982 | S. cerevisiae deletion strains, locus YFR019W, strain FAB1, stronger effect = lower value 0.965 | S. cerevisiae deletion strains, locus YFR028C, strain CDC14, stronger effect = lower value 0.99 | S. cerevisiae deletion strains, locus YGR040W, strain KSS1, stronger effect = lower value 0.904 | S. cerevisiae deletion strains, locus YGR052W, strain FMP48, stronger effect = lower value 0.992 | S. cerevisiae deletion strains, locus YGR092W, strain DBF2, stronger effect = lower value 0.865 | [2] 0.997 | S. cerevisiae deletion strains, locus YHR079C, strain IRE1, stronger effect = lower value 0.992 | S. cerevisiae deletion strains, locus YHR082C, strain KSP1, stronger effect = lower value 0.983 | S. cerevisiae deletion strains, locus YHR205W, strain SCH9, stronger effect = lower value 0.963 | S. cerevisiae deletion strains, locus YIL147C, strain SLN1, stronger effect = lower value 0.972 | S. cerevisiae deletion strains, locus YJL095W, strain BCK1, stronger effect = lower value 0.995 | S. cerevisiae deletion strains, locus YJL128C, strain PBS2, stronger effect = lower value 0.96 | S. cerevisiae deletion strains, locus YJL157C, strain FAR1, stronger effect = lower value 0.881 | S. cerevisiae deletion strains, locus YJR016C, strain ILV3, stronger effect = lower value 0.984 | S. cerevisiae deletion strains, locus YJR066W, strain TOR1 (second series), stronger effect = lower value 0.866 | S. cerevisiae deletion strains, locus YJR066W, strain TOR1, stronger effect = lower value 0.981 | S. cerevisiae deletion strains, locus YKL048C, strain ELM1, stronger effect = lower value 0.991 | S. cerevisiae deletion strains, locus YKL067W, strain YNK1, stronger effect = lower value 0.914 | S. cerevisiae deletion strains, locus YKL101W, strain HSL1, stronger effect = lower value 0.929 | S. cerevisiae deletion strains, locus YKL193C, strain SDS22, stronger effect = lower value 0.989 | S. cerevisiae deletion strains, locus YKL203C, strain TOR2, stronger effect = lower value 0.989 | S. cerevisiae deletion strains, locus YLR113W, strain HOG1, stronger effect = lower value 0.962 | S. cerevisiae deletion strains, locus YLR133W, strain CKI1, stronger effect = lower value 0.948 | S. cerevisiae deletion strains, locus YLR403W, strain SFP1, stronger effect = lower value 0.909 | S. cerevisiae deletion strains, locus YML070W, strain DAK1, stronger effect = lower value 0.912 | S. cerevisiae deletion strains, locus YMR001C, strain CDC5, stronger effect = lower value 0.988 | S. cerevisiae deletion strains, locus YMR205C, strain PFK2 (second series), stronger effect = lower value 0.943 | S. cerevisiae deletion strains, locus YMR277W, strain FCP1, stronger effect = lower value 0.988 | S. cerevisiae deletion strains, locus YNL006W, strain LST8, stronger effect = lower value 0.986 | S. cerevisiae deletion strains, locus YNL020C, strain ARK1, stronger effect = lower value 0.925 | S. cerevisiae deletion strains, locus YNL161W, strain CBK1, stronger effect = lower value 0.984 | S. cerevisiae deletion strains, locus YNL183C, strain NPR1, stronger effect = lower value 0.996 | S. cerevisiae deletion strains, locus YNL207W, strain RIO2, stronger effect = lower value 0.983 | S. cerevisiae deletion strains, locus YNL222W, strain SSU72, stronger effect = lower value 0.991 | S. cerevisiae deletion strains, locus YNL307C, strain MCK1 (second series), stronger effect = lower value 0.922 | S. cerevisiae deletion strains, locus YOL078W, strain AVO1, stronger effect = lower value 0.988 | S. cerevisiae deletion strains, locus YOL136C, strain PFK27, stronger effect = lower value 0.925 | S. cerevisiae deletion strains, locus YOR061W, strain CKA2, stronger effect = lower value 0.904 | S. cerevisiae deletion strains, locus YOR119C, strain RIO1, stronger effect = lower value 0.965 | S. cerevisiae deletion strains, locus YOR231W, strain MKK1, stronger effect = lower value 0.982 | S. cerevisiae deletion strains, locus YOR329C, strain SCD5, stronger effect = lower value 0.981 | S. cerevisiae deletion strains, locus YPL031C, strain PHO85, stronger effect = lower value 0.904 | S. cerevisiae deletion strains, locus YPL153C, strain RAD53, stronger effect = lower value 0.91 | S. cerevisiae deletion strains, locus YPL204W, strain HRR25, stronger effect = lower value 0.914 | S. cerevisiae deletion strains, locus YPL209C, strain IPL1, stronger effect = lower value 0.983 | S. cerevisiae deletion strains, locus YPL256C, strain CLN2, stronger effect = lower value 1.01 | S. cerevisiae deletion strains, locus YPR025C, strain CCL1, stronger effect = lower value 0.99 | S. cerevisiae deletion strains, locus YPR106W, strain ISR1, stronger effect = lower value 0.99 | S. cerevisiae deletion strains, locus YPR111W, strain DBF20, stronger effect = lower value 0.99 | S. cerevisiae deletion strains, strain NNK1, stronger effect = lower value 0.982 | S. cerevisiae deletion strains, strain TSCII, stronger effect = lower value 0.988

O=C(CSCc1cccc2ccccc12)NNC(=O)c1ccc(F)cc1
inactive: [3] 0.998 | [4] 0.988 | [5] 1 | [1] 1 | [6] 0.979 | [7] 0.992 | [8] 0.993 | [2] 0.93 | [9] 0.98 | [10] 0.988 | [11] 0.983 | [12] 0.991 | [13] 0.958 | [14] 0.982 | [15] 0.978 | [16] 0.919 | [17] 1.08 | [18] 0.99 | [19] 0.984 | [20] 0.985 | [21] 0.949 | [22] 1 | [23] 0.955 | [24] 1 | [25] 0.989 | [26] 1.07

O=C(CSCc1cccc2ccccc12)NNC(=S)Nc1ccccc1Cl
inactive: [3] 0.969 | [4] 0.991 | [5] 0.971 | [1] 0.987 | [6] 0.933 | [8] 0.984 | [2] 0.728 | [9] 1.02 | [10] 0.986 | [11] 0.984 | [14] 0.978 | [18] 0.988 | [19] 0.955 | [20] 0.958 | [22] 0.996 | [24] 0.903 | [26] 0.793
active: [7] 0.813 | [12] 0.844 | [13] 0.588 | [15] 0.679 | [16] 0.623 | [17] 0.857 | [21] 0.564 | [23] 0.63 | S. cerevisiae deletion strains, locus YOL006C, strain TOP1, stronger effect = lower value 0.365 | [25] 0.648 | S. cerevisiae strains, strain wild type, stronger effect = lower value 0.765
